PfHsp40 yeast – compounds rescuing yeast from Plasmodium falciparum HSP40 toxicity; S. cerevisiae expressing PfHsp40, growth rescue, ATP luminescence; growth rescue, % at 12.5 µM; actives 0.68% (n = 340,000); AID 504582; in the data active means growth rescue above about 28%, passing the limit was not always enough; inconclusive means no clear call, values can overlap the other calls;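 further: yeast W303a lacking pdr1 and pdr3 grown in galactose medium; growth measured after three days at 30 °C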
Mtb hypoxia inh – inhibitors of hypoxia-regulated fluorescent reporter in Mycobacterium tuberculosis; M. tuberculosis hypoxia-regulated fluorescent reporter, fluorescence; AID 1159583; fluorescence inhibition, % (no concentration beside the values); actives 0.1% (n = 300,000); in the data active means fluorescence inhibition mostly above about 23%, no sharp cut-off; inactive means mostly below about 17%
Mtb betalactam – beta-lactam sensitization of Mtb H37Rv. inhibition, % at 25 µM. actives 0.27% (n = 330,000). M. tuberculosis H37Rv growth with meropenem, percent inhibition;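 further: growth measured after seven days incubation then overnight dye step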
CCHFV vOTU inh – blocks the CCHF virus ovarian tumor domain protease; CCHFV vOTU protease, Pep-AMC fluorescence; actives 0.55% (n = 370,000); AID 651958; inhibition, % at 11.5 µM; in the data active means inhibition above about 30%
RecA splice inh – inhibitors of M. tuberculosis RecA intein splicing; P9WHJ3; cell-free RecA intein splicing, fluorescence; inhibition, % (no concentration beside the values); actives 0.75% (n = 290,000); AID 2221; in the data active means inhibition above about 30%; inconclusive means no clear call, values can overlap the other calls
Target sequence (P9WHJ3 whole entry, looked up, canonical isoform): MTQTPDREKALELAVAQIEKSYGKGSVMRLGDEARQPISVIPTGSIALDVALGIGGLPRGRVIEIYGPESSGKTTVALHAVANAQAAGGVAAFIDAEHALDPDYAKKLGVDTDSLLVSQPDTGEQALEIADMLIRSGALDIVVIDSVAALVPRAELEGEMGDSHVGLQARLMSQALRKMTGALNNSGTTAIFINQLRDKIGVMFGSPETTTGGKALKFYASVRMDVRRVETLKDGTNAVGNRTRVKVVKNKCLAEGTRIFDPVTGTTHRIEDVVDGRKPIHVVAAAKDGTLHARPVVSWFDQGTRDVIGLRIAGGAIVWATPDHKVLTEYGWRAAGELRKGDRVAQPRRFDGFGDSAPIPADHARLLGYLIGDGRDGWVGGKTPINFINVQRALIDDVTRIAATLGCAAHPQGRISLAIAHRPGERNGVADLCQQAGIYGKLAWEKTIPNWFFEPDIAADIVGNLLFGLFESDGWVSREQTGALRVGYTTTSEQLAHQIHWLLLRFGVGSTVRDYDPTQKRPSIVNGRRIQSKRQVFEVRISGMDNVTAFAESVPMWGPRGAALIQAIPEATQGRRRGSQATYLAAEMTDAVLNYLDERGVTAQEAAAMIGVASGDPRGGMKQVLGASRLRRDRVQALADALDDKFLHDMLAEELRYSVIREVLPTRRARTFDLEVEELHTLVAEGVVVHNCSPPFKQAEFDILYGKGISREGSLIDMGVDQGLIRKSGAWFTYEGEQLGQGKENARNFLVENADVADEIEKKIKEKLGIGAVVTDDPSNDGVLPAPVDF
GFP chromophore – counter-screen: blocks GFP chromophore formation; actives 83% (n = 2,100); EC50, µM; cell-free GFP chromophore formation, fluorescence; AID 434968; shares compounds with RecA splice inh
Large screens that a line does not name were inactive (follow-up assays come after a bar, where shown). Hits are enriched below; roughly 1.7% of the tested compounds scored in any of these assays. Unless noted, how the calls were made is not given here.

CC1=NN(c2ccccc2)C(=O)/C1=C/c1cccs1	RecA splice inh 85 | GFP chromophore 6
COc1ccc(/C=C2/C(=O)N(c3cccc(F)c3)N=C2C)c(OC)c1	RecA splice inh 46 | GFP chromophore inactive
COc1ccc(N(C(=O)CCl)C(C(=O)NC2CCCCC2)c2cccnc2)cc1 (stereo unspecified)	RecA splice inh 75 (not shown: Mtb hypoxia inh) | GFP chromophore 11
CCCc1[nH]nc2c1C(c1ccc(OC)c(CSC3=NCCS3)c1)C(C#N)=C(N)O2 (stereo unspecified)	RecA splice inh 74.5 | GFP chromophore 14.8
COc1cc(C(c2c(C)[nH][nH]c2=O)c2c(C)[nH][nH]c2=O)cc([N+](=O)[O-])c1O	RecA splice inh 97.2 | GFP chromophore 0.446
Cc1sc(NC(=O)CSC2=NCCS2)nc1-c1ccccc1	RecA splice inh 44.5 (no result: Mtb hypoxia inh) | GFP chromophore inactive
COC(=O)C1=C(c2cc3ccccc3s2)CC2CCC1N2C(=O)NC1CC1 (stereo unspecified)	none (no result: PfHsp40 yeast, Mtb betalactam, CCHFV vOTU inh, RecA splice inh)
O=C(CCNc1ccc(Cc2ccncc2)cc1)c1cccc([N+](=O)[O-])c1	none
CCCCn1[nH]c(-c2ccccc2)cc1=O	RecA splice inh 97 | GFP chromophore 2.8
O=C(O)c1cccc(Cn2c(Cl)c(/C=N/Nc3ccccc3)sc2=O)c1	RecA splice inh 30 (no result: Mtb hypoxia inh, CCHFV vOTU inh) | GFP chromophore inactive
Cc1[nH][nH]c(=O)c1C(c1cc(Br)ccc1O)c1c(C)[nH][nH]c1=O	RecA splice inh 97 | GFP chromophore 0.53
COC(=O)c1c(N)sc(Cc2ccccc2)c1C	none
O=c1cc(C2CCNCC2)[nH][nH]1	RecA splice inh 87 (no result: Mtb hypoxia inh) | GFP chromophore 5.4
CN1N=C(C(F)(F)F)CC1=O	none
CC(=O)Nc1ccc(SCCN2CCC(C)CCC2=O)cc1 (stereo unspecified)	none (no result: PfHsp40 yeast, Mtb betalactam, CCHFV vOTU inh, RecA splice inh)
C/C(C=NN1CCN(c2ccccc2)CC1)=C\c1ccco1	none (no result: PfHsp40 yeast, Mtb betalactam, CCHFV vOTU inh, RecA splice inh)
N#Cc1cc([N+](=O)[O-])c(-n2nnc3ccccc32)c([N+](=O)[O-])c1	RecA splice inh 94.1 (no result: CCHFV vOTU inh) | GFP chromophore inactive
CCOc1cc(C(c2c(C)[nH][nH]c2=O)c2c(C)[nH][nH]c2=O)cc([N+](=O)[O-])c1O	RecA splice inh 97.4 | GFP chromophore 0.452
CCOc1ccccc1Oc1coc2cc(OC(=O)c3ccco3)ccc2c1=O	RecA splice inh 33.3 | GFP chromophore inactive
CCOC(=O)N1C(=O)[C@](c2ccc(Cl)cc2)(C(C)C)N1C(=O)OCC	RecA splice inh 34.0 | GFP chromophore 3.5
COc1ccc(C(C(=O)NC2CCCCC2)N(C(=O)CCl)c2cccc(Cl)c2)cc1 (stereo unspecified)	RecA splice inh 59 | GFP chromophore inconclusive
O=C(NN=C/C=C/c1ccc2c(c1)OCO2)c1ccc(F)cc1	none (no result: PfHsp40 yeast, Mtb betalactam, CCHFV vOTU inh, RecA splice inh)
NC(=S)NN=Cc1ccccc1OCCSc1ccc(Cl)cc1	none (no result: PfHsp40 yeast, Mtb betalactam, CCHFV vOTU inh, RecA splice inh)
COc1ccc(C2=Nc3ccc(C)cc3C(c3ccccc3)N2CC(=O)NN)cc1 (stereo unspecified)	none (no result: PfHsp40 yeast)
CCNC(=O)C1(C)CCCN1Cc1ccccc1Cl (stereo unspecified)	none (no result: PfHsp40 yeast, Mtb hypoxia inh, Mtb betalactam, RecA splice inh)
COC(=O)c1c(NC(=O)/C=C/C(=O)O)sc(Cc2ccccc2)c1C	RecA splice inh 51 (no result: CCHFV vOTU inh) | GFP chromophore 24
CCCc1[nH]nc2c1C(c1cc(OC)cc(OC)c1)C(C#N)=C(N)O2 (stereo unspecified)	RecA splice inh 44.4 | GFP chromophore 3.96
Cc1cc(Nc2cccc([N+](=O)[O-])c2)c2cccc(C)c2n1	none (no result: RecA splice inh)
COC1(OC)N=C(N)C2(C#N)C(c3ccc(F)cc3)C12C#N (stereo unspecified)	none
O=C(Nc1ccccc1)C1=CC(C2CCCCC2)CC(OCCCCO)O1 (stereo unspecified)	none (no result: PfHsp40 yeast, Mtb betalactam, CCHFV vOTU inh, RecA splice inh)
CC1=NNC(=O)C1Cc1ccccc1 (stereo unspecified)	RecA splice inh 96.4 (no result: PfHsp40 yeast) | GFP chromophore 0.658
CCCc1cc(=O)n2[nH]c(-c3ccccc3)cc2n1	none (no result: Mtb hypoxia inh)
COc1ccc(C(=O)C2C(c3ccc(-c4ccccc4[N+](=O)[O-])o3)NC(=O)NC2(O)C(F)(F)F)cc1 (stereo unspecified)	RecA splice inh 64 | GFP chromophore 32
Cc1cccc(C=NNc2ccc3ccccc3n2)c1	none (no result: PfHsp40 yeast, Mtb betalactam, CCHFV vOTU inh, RecA splice inh)
O=[N+]([O-])C(/C=C(/Cl)[N+](=O)[O-])=C(N1CCCCC1)N1CCCCC1	Mtb betalactam inconclusive, RecA splice inh 49.4 | GFP chromophore 19.6
CC(C)(C)OC(=O)N(CCc1ccccc1)Cc1cccc(OCc2cccc(NC(=O)C3CCC3)c2)c1	none (no result: Mtb hypoxia inh, Mtb betalactam, RecA splice inh)
CNc1cc(Cl)c2nonc2c1[N+](=O)[O-]	RecA splice inh 86 (not shown: Mtb hypoxia inh, Mtb betalactam) | GFP chromophore 7.7
C=CCN1C(=O)/C(=C/c2cccs2)SC1=NS(=O)(=O)c1ccc(F)cc1	none (no result: PfHsp40 yeast, Mtb betalactam, CCHFV vOTU inh, RecA splice inh)
Cc1cc(C(=O)Cn2ncc(Cl)c(Cl)c2=O)c(C)n1CC(F)(F)F	RecA splice inh 36 (no result: Mtb hypoxia inh) | GFP chromophore 6
COc1ccc(NC(=O)c2cc3ccccc3oc2=NNS(=O)(=O)c2ccc(C)cc2)cc1	none (no result: PfHsp40 yeast, Mtb betalactam, CCHFV vOTU inh, RecA splice inh)
CC1=NN(c2ccccc2)C(=O)/C1=C\c1cc(C)n(-c2ccccc2)c1C	none
CCOc1ccccc1Oc1coc2cc(OC(=O)N(C)C)ccc2c1=O	none
CCOC(=O)c1ccc(NC(=O)c2nc[nH]c2C(=O)NC(CC(C)C)C(=O)OC(C)(C)C)cc1 (stereo unspecified)	none (no result: PfHsp40 yeast, Mtb betalactam, CCHFV vOTU inh, RecA splice inh)
N#CC1(C#N)CC(C=O)=C(N)C1(C#N)CC(=O)C12CC3CC(CC(C3)C1)C2 (stereo unspecified)	RecA splice inh 41.1 | GFP chromophore 19.2
COc1cccc(-n2nnc3c(=O)n(CC=Cc4ccccc4)cnc32)c1	none (no result: PfHsp40 yeast, Mtb betalactam, CCHFV vOTU inh, RecA splice inh)
COc1cc(CCCN2C(N)=NCC2Cc2ccc(O)cc2)cc(OC)c1OC (stereo unspecified)	none (no result: PfHsp40 yeast, Mtb betalactam, CCHFV vOTU inh, RecA splice inh)
COC(=O)COc1c(Cl)cc(C(c2c(C)[nH][nH]c2=O)c2c(C)[nH][nH]c2=O)cc1OC	RecA splice inh 95.7 | GFP chromophore 0.577
CC(C)(C)OC(=O)[C@H](Cc1ccccc1)NC(=O)c1[nH]cnc1C(=O)Nc1cccc(Cl)c1	none (no result: Mtb hypoxia inh)
COc1ccc2ccccc2c1C=NNC(=O)c1cccc(C)c1	none (no result: PfHsp40 yeast, Mtb betalactam, CCHFV vOTU inh, RecA splice inh)
CCOC(=O)/C=C(\C)Sc1cc(=O)oc2ccccc12	none
Nc1nc(-c2ccco2)nn1C(=O)c1ccc(Cl)cc1	RecA splice inh 34 | GFP chromophore inactive
CCCc1nn(C)c2c1C(c1cccnc1)C(C#N)=C(N)O2 (stereo unspecified)	RecA splice inh 60 | GFP chromophore 24
Cc1cc(C)cc(Oc2coc3cc(OC(=O)c4cccs4)ccc3c2=O)c1	RecA splice inh 33.6 | GFP chromophore inactive
CCCc1[nH]nc2c1C(CCc1ccccc1)C(C#N)=C(N)O2 (stereo unspecified)	RecA splice inh 55.4 | GFP chromophore 22.2
CCc1ccc(N2C(=O)C(Cl)=C(N3CCOCC3)C2=O)cc1	RecA splice inh 77.6 | GFP chromophore 5.28

From PubChem
